Where “and” joins values, the source holds several entries; their conditions need not be identical. Equal values may be shown once. This is part of a sample that, as a whole, favours compounds with a hit. Of some 79,000 tested, about 15% had one in any assay. Values without a mark were called inactive. Calls of active or inactive are those of the source. Cut-off read from the data, not from the text of the source: active = growth inhibition above about 70%; inactive = the rest.
Assay: NCI Yeast Anticancer Drug Screen. Data for the sgs1 mgt1 strain (AID 161);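 note: 0% = growth of cultures given vehicle only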
Details: S. cerevisiae sgs1 mgt1 strain, stronger effect = higher value
Description: Growth inhibition of yeast strains with defined genetic alterations is measured as a screen for potential anti-cancer activity. Selected strains with alterations in DNA damage repair or cell cycle control were exposed to compounds and growth inhibition was measured relative to vehicle treated controls. The strain used in this assay is sgs1 mgt1

[1] = at 5.0 µM (retest, dose inferred, filed as 0.5)
[2] = at 50.0 µM (retest, dose inferred, filed as 5.0)

## OC(/C=C/c1ccccc1)(Cc1cc(-c2ccccc2)n[nH]1)c1ccccc1 (configuration not stated)
[1]
  growth inhibition: 17%
[2]
  growth inhibition: 97% (active)
At 50.0 µM
  growth inhibition: 97.8% (active)

## CN(CCN(C)Cc1ccccc1)Cc1ccccc1
[1]
  growth inhibition: -1%
[2]
  growth inhibition: 57%
At 50.0 µM
  growth inhibition: 51.3%

## CCCCCCCCCCCC1=NCCO1
[1]
  growth inhibition: -12%
[2]
  growth inhibition: 47%
At 50.0 µM
  growth inhibition: 87.6% (active)

## Cc1c(C(C)C)cc(OCCO)cc1C(C)C
[1]
  growth inhibition: 0%
[2]
  growth inhibition: 10%
At 50.0 µM
  growth inhibition: 0.35%

## O=C1N=C2SC=C(NC(=S)Nc3ccccc3)N2NC12c1ccccc1-c1ccccc12
[1]
  growth inhibition: -8%
[2]
  growth inhibition: 44%
At 50.0 µM
  growth inhibition: 25.6%

## S=C1SCN(C2CCCCC2)CN1C1CCCCC1
[1]
  growth inhibition: 0%
[2]
  growth inhibition: 94% (active)
At 50.0 µM
  growth inhibition: 72.3% (active)

## CC(C)(C)c1ccc(NS(=O)(=O)c2ccc(N)cc2)cc1
[1]
  growth inhibition: 0%
[2]
  growth inhibition: -16%
At 50.0 µM
  growth inhibition: 96.3% (active)

## O=c1ccc2ccccc2c2ccccc12
[1]
  growth inhibition: 6%
[2]
  growth inhibition: 98% (active)
At 50.0 µM
  growth inhibition: 91.6% (active)

## COc1ccc(C(=O)C(CN(C)C)CN(C)C)cc1
[1]
  growth inhibition: 34% and 14%
[2]
  growth inhibition: 59% and 35%
At 50.0 µM
  growth inhibition: 32.8% and 61.8%

## C=C1CCC(O)C/C1=C/C=C1\CCCC2(C)C1CCC2C(C)CCCC(C)C (configuration not stated)
[1]
  growth inhibition: 6%
[2]
  growth inhibition: 57%
At 50.0 µM
  growth inhibition: 54.9%

## O=Cc1ccc2c(c1)C(=O)c1ccccc1C2=O
[1]
  growth inhibition: 5%
[2]
  growth inhibition: 8%
At 50.0 µM
  growth inhibition: 39.5%

## O=C(/C=C\c1cccc(C(F)(F)F)c1)c1ccccc1
[1]
  growth inhibition: 18%
[2]
  growth inhibition: 59%
At 50.0 µM
  growth inhibition: 36.4%

## NC(=O)c1c([N+](=O)[O-])cc(C(F)(F)F)cc1[N+](=O)[O-]
[1]
  growth inhibition: 5%
[2]
  growth inhibition: 2%
At 50.0 µM
  growth inhibition: 98.4% (active)

## CCC(C)OC(=O)Nc1ccc(C)c(NC(=O)OC(C)CC)c1 (configuration not stated)
[1]
  growth inhibition: 1%
[2]
  growth inhibition: 85% (active)
At 50.0 µM
  growth inhibition: 79.4% (active)
